Screening data deposited in PubChem by several laboratories.
A selection: hits, their analogues and other compounds. The true share with any hit is near 2.4%.
DTT redox prof: compounds producing H2O2 with reducing agent – biochemical, NIH compound library profiling, artefact control for MLSCN library redox annotation, primary screen. hit rate 0.03% among 200,000. DTT-dependent redox cycling H2O2, phenol red/HRP absorbance; 100% = 100 µM peroxide control, 0% = buffer. AID 878, 2007. activation, % at 10 µM;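 active means activation of at least 50% relative to the plate's high and low controls in the primary single-dose screen; inactive means activation below 50%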;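 further: compound incubated with DTT at 0.8 mM final as the reducing agent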
zVAD death inh: inhibitors of zVAD-triggered necroptosis, primary screen, L929 cells. viability rescue, % at 10 µM. hit rate 0.38% among 220,000. AID 1377, 2008. L929 zVAD necroptosis rescue, ATP luminescence, 24 h; with zVAD 60 µM;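 active means activation, scaled between plate controls, above about 75%, limit read from the data; inactive means activation under that limit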;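 further: 0% = zVAD with DMSO and 100% = DMSO alone without zVAD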
PKD1 inh: inhibitors of human PKD1 kinase, biochemical, fluorescence polarization; Serine/threonine-protein kinase D1 (Homo sapiens), Q15139; PKD1 kinase fluorescence polarization assay; inhibition, % (no concentration beside the values); hit rate 0.056% among 200,000; in the data active means inhibition above about 50%
WT yeast gro inh: growth inhibition of WT strain, primary screen, mitochondrial fusion inhibitor project, WT and mutant strains, chemical genetic | inhibition, % at 10 µM | AID 1362, 2008 | mitochondrial fusion phenotypic screen | hit rate 2.1% among 190,000; in the data active means inhibition above about 58%; tested in S. cerevisiae
TNF necrop inh: inhibitors of TNF-alpha triggered necroptosis, primary screen, cell-based, Jurkat FADD-/-, single concentration; Jurkat FADD-/- TNF necroptosis rescue, ATP luminescence, 24 h; 0 = TNF only, 100 = no-TNF cells; activation (protection from cell death), % at 10 µM; hit rate 0.068% among 220,000; AID 463075, 2010;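 active means activation, meaning protection from cell death, of at least 50% relative to plate controls; inactive means activation below 50%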;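 further: necroptosis triggered by 40 ng/mL TNF-alpha added together with compound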
PERK inh: block of dimerizer-induced PERK translation repression, primary screen, PERK inhibitor project, CHO PERK-DD cells, SEAP luminescence, HTS. Eukaryotic translation initiation factor 2-alpha kinase 3 (Homo sapiens), Q9NZJ5. CHO PERK-DD fusion, SEAP luminescence translation reporter. inhibition, % at 5.6 µM. hit rate 0.17% among 220,000. AID 1416, 2008;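 active means inhibition above the mean inhibition of all tested compounds plus 3 SD, set separately per screening campaign, cut at about 2.9% in these data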;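 further: PERK kinase domain activated by AP20187 dimerizer at 100 nM; 0% = DMSO with dimerizer and 100% = rapamycin at 8.4 µM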
Target sequence (Q9NZJ5 whole entry, looked up, the tested form may be a part): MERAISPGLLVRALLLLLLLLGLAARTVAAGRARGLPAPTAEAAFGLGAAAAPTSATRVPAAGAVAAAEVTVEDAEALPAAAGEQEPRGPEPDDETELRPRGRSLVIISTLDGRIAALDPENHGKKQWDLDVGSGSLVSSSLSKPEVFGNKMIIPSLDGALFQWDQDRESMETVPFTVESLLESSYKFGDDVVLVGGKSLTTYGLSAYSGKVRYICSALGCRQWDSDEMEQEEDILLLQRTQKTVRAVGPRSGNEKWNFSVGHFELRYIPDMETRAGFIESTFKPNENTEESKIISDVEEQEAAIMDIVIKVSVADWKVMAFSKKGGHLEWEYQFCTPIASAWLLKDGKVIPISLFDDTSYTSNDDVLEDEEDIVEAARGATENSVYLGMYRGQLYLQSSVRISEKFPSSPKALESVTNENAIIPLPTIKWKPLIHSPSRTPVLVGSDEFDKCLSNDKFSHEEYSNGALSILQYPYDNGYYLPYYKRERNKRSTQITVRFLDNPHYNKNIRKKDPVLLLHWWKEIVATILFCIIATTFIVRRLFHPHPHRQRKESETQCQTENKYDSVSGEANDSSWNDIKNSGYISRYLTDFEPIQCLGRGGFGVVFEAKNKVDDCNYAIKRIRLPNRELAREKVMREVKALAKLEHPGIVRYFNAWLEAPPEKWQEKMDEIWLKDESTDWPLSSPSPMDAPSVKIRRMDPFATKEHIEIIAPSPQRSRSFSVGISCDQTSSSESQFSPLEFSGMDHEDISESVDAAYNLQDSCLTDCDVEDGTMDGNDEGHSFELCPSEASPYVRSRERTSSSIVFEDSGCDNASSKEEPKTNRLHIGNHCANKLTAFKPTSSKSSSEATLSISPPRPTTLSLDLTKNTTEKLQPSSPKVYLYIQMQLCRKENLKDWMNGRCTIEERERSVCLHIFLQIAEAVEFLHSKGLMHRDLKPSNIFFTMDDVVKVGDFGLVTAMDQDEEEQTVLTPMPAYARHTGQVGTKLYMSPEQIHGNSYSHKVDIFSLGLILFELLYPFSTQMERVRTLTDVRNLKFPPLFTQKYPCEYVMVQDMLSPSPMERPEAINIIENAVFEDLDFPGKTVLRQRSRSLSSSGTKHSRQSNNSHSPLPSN
Active calls of the source: *.

Screening CCc1ccccc1N1C[C@@]23C=C[C@@H](O2)C(C(=O)OCC(C)C)[C@H]3C1=O (stereo partly drawn) returned DTT redox prof 2, zVAD death inh 0, PKD1 inh 2, WT yeast gro inh 60*, TNF necrop inh 0 and PERK inh -1.
`CCNC(=S)N(CCc1c(C)[nH]c2ccc(C)cc12)Cc1cccs1` gave DTT redox prof 0, zVAD death inh 1, PKD1 inh -8, WT yeast gro inh 71*, TNF necrop inh 0 and PERK inh 0.
For CN(c1ccccc1)C1CCCCC1NS(=O)(=O)c1ccc(Cl)cc1 (stereo not drawn) the results were DTT redox prof 0, zVAD death inh 1, PKD1 inh 4, WT yeast gro inh 65*, TNF necrop inh 2 and PERK inh 0.
For Cc1noc(C)c1C(=O)N1CCN(c2ccc(OCc3ccccc3)cc2)CC1 the results were zVAD death inh -1, TNF necrop inh 0 and PERK inh -1.
`O=C(NCc1ccc2c(c1)OCO2)C1CCN(c2nccc(C(F)(F)F)n2)CC1` gave zVAD death inh -1, TNF necrop inh 0 and PERK inh -1.
O=c1cc(C(F)(F)F)[nH]c2ccc(OC(F)(F)F)cc12 was read as zVAD death inh 0, TNF necrop inh -2 and PERK inh -1.
O=C1c2cnc3nc(SCc4ccccc4)nn3c2CC2c3ccccc3CCN12 (stereo not drawn) was read as DTT redox prof -2, zVAD death inh 1, PKD1 inh -17, WT yeast gro inh 80*, TNF necrop inh -8 and PERK inh -1.
`CC1(C)CC(=O)C2=C(C1)N(c1ccc(F)cc1)C(=O)C2(O)C(F)(F)F` (stereo not drawn) gave DTT redox prof 1, zVAD death inh 0, PKD1 inh 0, WT yeast gro inh 84*, TNF necrop inh -1 and PERK inh 0.
`CCOP(=O)(OCC)C(Nc1cccc(C(F)(F)F)c1)c1ccc(Br)cc1` (stereo not drawn) gave DTT redox prof 0, zVAD death inh 0, PKD1 inh 8, WT yeast gro inh 80*, TNF necrop inh 3 and PERK inh 0.
For CS(=O)(=O)CCSc1ncccc1C(=O)NCc1cccs1 the results were zVAD death inh 0, TNF necrop inh 1 and PERK inh 1.
Nn1c(SCc2cccc(Br)c2)nnc1-c1cccnc1 was read as zVAD death inh -1, TNF necrop inh 0 and PERK inh 0.
Screening CC(C)Cc1cc(C(=O)N2N=C(C(F)F)CC2(O)C(F)F)c2ccccc2n1 (stereo not drawn) returned DTT redox prof 0, zVAD death inh 0, PKD1 inh 11, WT yeast gro inh 9, TNF necrop inh 1 and PERK inh -2.
For Cn1c(SCCC#N)nnc1-c1ccc(F)cc1 the results were DTT redox prof 0, zVAD death inh 2, PKD1 inh 0, WT yeast gro inh -10, TNF necrop inh 3 and PERK inh 0.
Screening C[C@@H]1C=C(C(=O)N2CCN(Cc3ccccc3)CC2)O[C@H](OCc2ccc(CO)cc2)C1 returned DTT redox prof 1, zVAD death inh -1, PKD1 inh -10, WT yeast gro inh -4, TNF necrop inh 0 and PERK inh 0.
For O=[N+]([O-])c1c(C(Cl)Cl)nn(-c2ccccc2)c1N1CCOCC1 the results were DTT redox prof -1, zVAD death inh -1, PKD1 inh -8, WT yeast gro inh -4, TNF necrop inh -1 and PERK inh 0.
Screening COc1ccc(-c2csc(NC(=O)C3COc4ccccc4O3)n2)cc1OC (stereo not drawn) returned DTT redox prof 0, zVAD death inh 3, PKD1 inh -14, WT yeast gro inh 65*, TNF necrop inh 1 and PERK inh 2.
Screening CCC1Oc2ccc(C)cc2N(CC(=O)NCCCN2CCCCC2CC)C1=O (stereo not drawn) returned DTT redox prof 3, zVAD death inh 0, PKD1 inh -4, WT yeast gro inh 81*, TNF necrop inh 0 and PERK inh 0.
For O=C(CCNC(=O)c1ccccc1Cl)Nc1nnc(C2CC2)s1 the results were DTT redox prof 0, zVAD death inh 2, PKD1 inh 1, WT yeast gro inh 2, TNF necrop inh 2 and PERK inh 1.
For Cc1cc(C)c2nc(N3CCC(C(=O)NCCCN4CC(C)CC(C)C4)CC3)sc2c1 (stereo not drawn) the results were DTT redox prof 0, zVAD death inh 18, PKD1 inh -3, WT yeast gro inh 69*, TNF necrop inh -13 and PERK inh 0.
CCNc1nc(SCCOc2ccc(Cl)cc2Cl)nc(N(C)C)n1 was read as DTT redox prof -1, zVAD death inh 12, PKD1 inh -3, WT yeast gro inh 64*, TNF necrop inh 1 and PERK inh 2.
`COc1ccc(C)cc1N(C(=O)c1ccc(F)cc1)c1nc2ccccc2s1` gave DTT redox prof 0, zVAD death inh 0, PKD1 inh 3, WT yeast gro inh 69*, TNF necrop inh 2 and PERK inh -1.
For O=c1oc2ccccc2nc1/C=C(O)/C=C/c1ccc(F)cc1 the results were DTT redox prof 0, zVAD death inh 14, PKD1 inh -7, WT yeast gro inh 34, TNF necrop inh 11 and PERK inh 0.
`O=C(COC(=O)CNS(=O)(=O)/C=C/c1ccccc1)Nc1cccc2ccccc12` gave DTT redox prof 0, zVAD death inh -1, PKD1 inh -5, WT yeast gro inh -32, TNF necrop inh 0 and PERK inh 1.
CC(=O)Nc1ccc2c(c1)CN(c1cc(C)ccc1C)CO2 was read as DTT redox prof 0, zVAD death inh 0, PKD1 inh -3, WT yeast gro inh -16, TNF necrop inh -2 and PERK inh 1.
Cc1cc(NC(=O)c2sccc2C)n(-c2nc3ccccc3[nH]2)n1 was read as DTT redox prof -1, zVAD death inh 1, PKD1 inh 2, WT yeast gro inh 79*, TNF necrop inh 2 and PERK inh 1.
For Cc1ccc(C(=O)N(CCCN(C)C)c2nc3ccc(Cl)cc3s2)cc1C the results were DTT redox prof 0, zVAD death inh 0, PKD1 inh -4, WT yeast gro inh 89*, TNF necrop inh 0 and PERK inh 1.
